Assay [1] in a line: ATG_XTT_Cytotoxicity: Cytotoxicity Assessment in the Attagene TRANS-FACTORIAL HepG2 Assay (AID 2283584). The gist of the method: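 Cells: human HepG2, transiently transfected with MRTU reporter constructs. Exposure 24 h. Readout: XTT, cell number. Baseline/neg ctrl DMSO; loss-of-signal scored.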
Assay [2] can be described thus: TOX21_p53_BLA_p2_viability: Viability Assessment in the Tox21 HCT-116 p53 Agonism Beta-lactamase Assay, Phase 2 (AID 2283591).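 Further: compound exposure lasted 16 h at 37 °C; actives lower the ATP signal meaning cytotoxicity.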 The gist of the method: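 Cytotoxicity readout: CellTiter-Glo ATP luminescence, 30 min at room temperature, after the beta-lactamase read. Cells were HCT116 exposed 16 h at 37C to compounds pin-transferred at 217-fold dilution from DMSO stocks.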

For assay [3], the target named is Cellular tumor antigen p53 (Homo sapiens) (UniProt P04637). The assay can be described thus: TOX21_p53_BLA_p2_ratio: Tox21 HCT-116 p53 Agonism Beta-lactamase Assay, Ratio, Phase 2 (AID 2283592). The gist of the method: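 Plated HCT116 p53-bla cells (4000/well) received compound after 5 h, then 16 h at 37C/5% CO2. CCF4-AM added, 2 h RT. Ratio of 460 to 530 nm emission taken as the p53 reporter signal.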
Chain of Cellular tumor antigen p53 (Homo sapiens) (P04637 whole entry, looked up): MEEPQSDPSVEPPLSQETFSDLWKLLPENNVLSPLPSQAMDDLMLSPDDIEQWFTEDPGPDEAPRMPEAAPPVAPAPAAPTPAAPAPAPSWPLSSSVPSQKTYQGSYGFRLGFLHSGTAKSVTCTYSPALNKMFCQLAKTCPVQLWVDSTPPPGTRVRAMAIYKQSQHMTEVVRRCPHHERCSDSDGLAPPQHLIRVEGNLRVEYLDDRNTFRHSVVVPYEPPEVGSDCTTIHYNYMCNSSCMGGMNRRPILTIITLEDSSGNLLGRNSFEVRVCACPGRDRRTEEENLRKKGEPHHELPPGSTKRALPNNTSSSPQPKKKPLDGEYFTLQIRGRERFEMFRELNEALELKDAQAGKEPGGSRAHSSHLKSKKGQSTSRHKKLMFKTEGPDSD

Assay [4] can be described thus: TOX21_p53_BLA_p3_viability: Viability Assessment in the Tox21 HCT-116 p53 Agonism Beta-lactamase Assay, Phase 3 (AID 2283593).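 Further: cells exposed to compound for 16 h before reading.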 A digest of the protocol: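 Cellular ATP was quantified by CellTiter-Glo luminescence, read after 30 min at room temperature. Beforehand, HCT116 cells (4000/well) received compound 5 h post-seeding, 217-fold diluted from DMSO, then incubated 16 h at 37C.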

Assay [5] addresses Cellular tumor antigen p53 (Homo sapiens) (UniProt P04637). The assay can be described thus: TOX21_p53_BLA_p3_ratio: Tox21 HCT-116 p53 Agonism Beta-lactamase Assay, Ratio, Phase 3 (AID 2283596). The gist of the method:
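Cells were seeded at 4000/well, rested 5 h at 37C, then dosed with DMSO compound solutions (217-fold dilution) for 16 h. CCF4-AM substrate was loaded for 2 h at room temperature, and the 460/530 nm emission ratio was fitted for gain of signal versus DMSO.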

Assay [6] in a line: TOX21_p53_BLA_p4_viability: Viability Assessment in the Tox21 HCT-116 p53 Agonism Beta-lactamase Assay, Phase 4 (AID 2283597).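 Further: hits lower the luminescence signal meaning cytotoxicity.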 A digest of the protocol:
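Readout: ATP luminescence (CellTiter-Glo), measured 30 min after reagent addition at RT. The reagent followed a 2 h CCF4-AM incubation, and the cells had been exposed to compound for 16 h at 37C.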

Assay [7] addresses Cellular tumor antigen p53 (Homo sapiens) (UniProt P04637). Nature of the assay: TOX21_p53_BLA_p5_ratio: Tox21 HCT-116 p53 Agonism Beta-lactamase Assay, Ratio, Phase 5 (AID 2283599). The gist of the method:
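Beta-lactamase reporter ratio (blue 460 nm over green 530 nm, 405 nm excitation) after 2 h CCF4-AM loading, in HCT-116 cells exposed 16 h at 37 C to compounds pinned at 217-fold dilution. Increases relative to DMSO baseline scored.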

The nature of assay [8]: TOX21_p53_BLA_p5_viability: Viability Assessment in the Tox21 HCT-116 p53 Agonism Beta-lactamase Assay, Phase 5 (AID 2283600). A digest of the protocol: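 Workflow: seed 4000 cells per well, wait 5 h, add compounds (DMSO, 217-fold dilution), incubate 16 h, load CCF4-AM 2 h, add CellTiter-Glo, read luminescence after 30 min.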
Assay [9] deals with Cellular tumor antigen p53 (Homo sapiens) (UniProt P04637). The assay can be described thus: TOX21_p53_BLA_p4_ratio: Tox21 HCT-116 p53 Agonism Beta-lactamase Assay, Ratio, Phase 4 (AID 2283601). The gist of the method: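 Signal is the blue/green (460nm/530nm) ratio of cleaved versus uncleaved CCF4-AM substrate, read after 2 h substrate loading. Cells were HCT116 carrying the p53-responsive beta-lactamase reporter, dosed 16 h at 37C, 5% CO2; CellTiter-Glo measured in parallel.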

Drawing on PubChem BioAssay (EPA / NIEHS), this text covers outcome and AC50 for 27 compounds.

Values joined by “and” are separate entries in the source; they are usually repeats but may differ in a detail not shown here. Equal entries are not always repeated. Results filed as inconclusive are left out. Where a structure was tested more than once in an assay, its records may differ in their call. Active and inactive are the calls of the source. How the source made its calls: active means hit-call score of the fitted dose curve at least 0.9, where 1 is the maximum; inconclusive means response in the unintended direction; inactive means score below 0.9.

`CC[Si](OC(C)=O)(OC(C)=O)OC(C)=O`: the call in assay [1], in assay [2], in assay [3], in assay [4], in assay [5] and in [6] was inactive. Also, the outcome in assay [7] and in [8] was inactive.
With `CC(=O)C(=O)O`, the call in assay [1], in [2], in [3], in assay [4], in [5] and in assay [6] was inactive. Further, the outcome in assay [7], in [8] and in [9] was inactive.
Broadly, the AC50 is the concentration at which the activity in the assay is half-maximal. Consider `O=C1OC2(c3cc(Br)c(O)c(Br)c3Oc3c2cc(Br)c(O)c3Br)c2c(Cl)c(Cl)c(Cl)c(Cl)c21`, for which the compound was classed as inactive in [1], in [3], in assay [5], in [7] and in [8]. Moreover, the half-maximal activity concentration (AC50) in assay [2] is 46.2 µM (active) and 19.8 µM (active); in assay [3] it was 16.8 µM (active); in [4], 48.3 µM (active) and 20.9 µM (active); in [5], 50.7 µM (active); in assay [6], 50.2 µM (active) and 23.6 µM (active); in assay [7], 50.2 µM (active). The concentration at half-maximal activity (AC50) in [9] is 48.7 µM (active) and 26.5 µM (active).
For the compound `COc1cc(C(C)(C)C)c(O)c(C(C)(C)C)c1`, in assay [1], the result was inactive.
With `CNCCCC12CCC(c3ccccc31)c1ccccc12`, the result in assay [1], in assay [2], in [4], in assay [5], in [7] and in assay [8] was inactive. Moreover, in [9], the outcome was inactive. Besides, the AC50 in assay [2] is 64.5 µM (active); in [4], 70.4 µM (active); in assay [6], 62.7 µM (active) and 36.6 µM (active); in [7], 90.1 µM (active); in assay [8], 70.2 µM (active); in [9], 87 µM (active).
Take `Cc1ccc(C(=O)c2cc(O)c(O)c([N+](=O)[O-])c2)cc1`: the outcome in [1], in assay [2], in assay [3], in [4], in assay [5] and in assay [7] was inactive. Further, the outcome in assay [8] and in [9] was inactive. Besides, the AC50 in assay [2] was 53.8 µM (active); in [3] it was 14.6 µM (active); in assay [4], 46.1 µM (active); in assay [7], 71.3 µM (active); in assay [9] it was 49.6 µM (active).
On to `CC(c1cc2ccccc2s1)N(O)C(N)=O` (configuration not stated), for which the outcome in [1] was inactive.
`CNC[C@H](O)c1cccc(O)c1`: the outcome in [1], in assay [2], in assay [3], in assay [4], in [5] and in [6] was inactive. Further, the result in [7], in [8] and in [9] was inactive.
`CCCCCCCCCCN`: the result in assay [1], in assay [2], in assay [3], in assay [4], in assay [5] and in assay [6] was inactive. The outcome in assay [7], in [8] and in [9] was inactive.
Take `N#Cc1ccc(CC(=NNC(=O)Nc2ccc(OC(F)(F)F)cc2)c2cccc(C(F)(F)F)c2)cc1`: the call in [1] was inactive.
For the compound `CC1CCC(C(C)(C)O)CC1` (configuration not stated), the compound was called inactive in [1].
As to `O=C(O)c1cccc([N+](=O)[O-])c1`, the result in [1], in assay [2], in [3], in assay [4], in assay [5] and in assay [6] was inactive. Also, the outcome in assay [7], in assay [8] and in [9] was inactive.
In the case of `c1ccc2c(c1)c1cccc3ccc4cccc2c4c31`, the result in assay [1], in assay [2], in [3], in [4], in assay [5] and in assay [7] was inactive. For the same compound, the compound was called inactive in assay [8] and in assay [9]. Besides, the AC50 in assay [3] was 15 µM (active); in assay [5], 60.5 µM (active); in assay [7], 40.6 µM (active).
Regarding `CCCCC/C=C/C=C/C=O`, the compound was called inactive in [1], in assay [2], in assay [3], in assay [5], in assay [6] and in assay [7]. The compound was classed as inactive in assay [8] and in [9]. Moreover, the concentration at half-maximal activity (AC50) in assay [2] is 62.9 µM (active); in assay [4], 86.9 µM (active) and 30.3 µM (active); in assay [6], 75 µM (active).
For `OCCOc1cccc(OCCO)c1`, the compound was called inactive in [1].
Still for that read-out and setting: the result for `O=C(COc1ccc(Cl)cc1)N1CCN(Cc2ccc3c(c2)OCO3)CC1` reads “inactive”.
As for `BrC1CCC(Br)C(Br)CCC(Br)C(Br)CCC1Br` (configuration not stated), the result in assay [1], in assay [4], in assay [7] and in [8] was inactive. The AC50 was 18.1 µM (active) and 18.2 µM (active) in assay [2]; 53.1 µM (active) and 45.9 µM (active) in [3]; 15.1 µM (active) in assay [4]; 65.6 µM (active) and 38.4 µM (active) in [5]; 40.1 µM (active) and 19.6 µM (active) in assay [6]; 63.7 µM (active) and 50.3 µM (active) in assay [9].
`Clc1sc(Cl)c(Cl)c1Cl`: the compound was called inactive in assay [1].
With `C[Si](O[Si](C)(C)C)O[Si](C)(C)C`, the result in [1], in [2], in assay [3], in assay [4], in assay [5] and in assay [7] was inactive. In addition, the compound was classed as inactive in assay [8] and in assay [9].
Regarding `CCC(C)CCCC(C)(C)O` (configuration not stated), the result in assay [1], in [2], in [3], in [4] and in assay [9] was inactive.
Turning to `O=C(O)CCCCC1CCSS1` (configuration not stated), the result in assay [1], in assay [2], in assay [3], in assay [4], in assay [5] and in [6] was inactive. Also, the compound was called inactive in assay [8] and in assay [9].
With `CCCCC(CC)COC(=O)/C=C\C(=O)OCC(CC)CCCC` (configuration not stated), the outcome in [1], in assay [2], in [3], in [4], in assay [6] and in [7] was inactive. For the same compound, the result in assay [9] was inactive.
As for `O=C=NC1CCC(CC2CCC(N=C=O)CC2)CC1` (configuration not stated), the call in assay [1], in assay [2], in [3], in assay [5], in assay [6] and in assay [8] was inactive. Besides, in assay [9], the outcome was inactive.
Consider `O=c1[nH]c(=O)n([C@H]2CCCO2)cc1F`, for which the compound was called inactive in assay [1], in assay [2], in [3], in assay [4], in assay [5] and in [6]. Also, the outcome in assay [7], in assay [8] and in [9] was inactive.
`CC(=O)C(C)=O`: the call in [1], in assay [2], in assay [3], in assay [4], in [6] and in [8] was inactive. For the same compound, the result in assay [9] was inactive.
For `CCCCCCCCCCC(CO)CCCCCCCC` (configuration not stated), the compound was called inactive in assay [1], in [2], in [3], in assay [4], in assay [6] and in [8]. Also, the outcome in [9] was inactive.
In the case of `CC(C)(C)C(=O)c1ccccc1`, the call in assay [1], in assay [2], in [3], in [4], in [5] and in assay [7] was inactive. Also, the compound was called inactive in assay [8] and in assay [9].
